Screening data as filed in PubChem BioAssay.
HCMV antiviral – inhibitors of human cytomegalovirus | HFF cells, HCMV-luciferase reporter, 72 h; active compounds read low | activity change, negative = inhibition, % at 57.5 µM | hit rate 4.5% among 410,000 | AID 1259415; in the data active means activity change below about -60%; inconclusive means no clear call, values can overlap the other calls; inactive means above about -39%
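Cell-based, HFFs, 1000 cells/well, 16 h 37C; cpds in DMSO + HCMV-luc, MOI 1 PFU/cell; 72 h 37C; OneGlo luminescence after 5 min RT; norm. to buffer vs Salinomycin 10uM.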
Marburg entry inh – Marburg virus entry inhibition; Marburg virus pseudotyped entry inhibition, cell reporter; Potency, µM (top dose mostly 37.8 µM), for the others: at the top dose activity change, negative = inhibition, most hits filed as inhibitors; hit rate 1.8% among 300,000; AID 540276; calls by dose curve; tested in HEK293 cells; further: potency means the concentration at half of the fitted maximal effect
Pf growth 96h – P. falciparum growth inhibition at 96 hours; P. falciparum luciferase reporter growth, 96 h; Potency, µM (series often up to 28.7 µM), for the others: top-dose activity change, negative = inhibition, usual class: inhibitors; hit rate 6.9% among 320,000; further: potency means the concentration at half of the fitted maximal effect
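Delayed-death screen, second-generation endpoint: infected erythrocytes, 2% hematocrit, 0.05% parasitemia final; 96 hours at 37 C, 5% CO2; luciferase detection reagent; luminescence decrease equals reduced growth.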
Pf growth 48h – P. falciparum growth inhibition at 48 hours (one generation); P. falciparum luciferase growth in erythrocytes, 48 h; Potency, µM (doses to about 28.7 µM), for inactives: at the highest dose activity change, negative = inhibition, most hits filed as inhibitors; hit rate 5.9% among 310,000; further: potency means the concentration at half of the fitted maximal effect
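Firefly luciferase activity from engineered P. falciparum reports growth; inhibitors lower the luminescent signal. Cultures contained 2% hematocrit erythrocytes at 0.1% final parasitemia.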
HCV inhibitor – HCV inhibition; Huh7.5.1 HCVcc-Cre infection, luciferase reporter, 44 h; Potency, µM (top dose mostly 41.8 µM), for the others: top-dose activity change, negative = inhibition, hits mostly inhibitors; hit rate 3.4% among 340,000; AID 651820; further: potency means the concentration at half of the fitted maximal effect
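Cells seeded at 1,000/well and cultured 4 h, then compounds added followed by HCVcc-Cre virus (~0.5 moi). After 44 h further culture, luciferase substrate was added, plates held 15 min at room temperature, and luminescence read for 15 sec.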
LASV entry inh – blocks Lassa virus binding to or entry into cells; hit rate 1.2% among 300,000; Lassa virus pseudotype entry inhibition, cell reporter; AID 540256; Potency, µM (highest dose often 37.9 µM), for inactives: at the top dose activity change, negative = inhibition, most hits filed as inhibitors; calls by dose curve; tested in HEK293 cells; further: potency means the concentration at half of the fitted maximal effect; nearly all actives have a fitted effect of over 50% in size
Starred values were filed as active, the others as inactive; [ ] = dose if it differs, or a comment. A selection: hits, their analogues and other compounds. The true share with any hit is near 14%. Unless noted, the call rests on the fitted dose curve; in most records, active means well fitted inhibition curve with a large enough effect; inconclusive means small, poorly fitted or top-dose-only effect, or another doubt; inactive means no such curve, though single readings can be large or run the other way. On the % scale 0 is the no-effect control and ±100 the full control effect.

Screening O=S(=O)(c1ccc(F)c(Cl)c1)N1CCCC1 returned HCMV antiviral -23.1, Marburg entry inh -8.3%, Pf growth 96h -5.6%, Pf growth 48h -18.1%, HCV inhibitor 5.7% and LASV entry inh -1.3%.
`Oc1ccccc1-c1nc(-c2cccs2)c(-c2cccs2)[nH]1` gave HCMV antiviral -15.4, Marburg entry inh -25.7%[46.1 µM] and LASV entry inh -24.7%[46.1 µM].
Cc1c(NC(=O)COC(=O)c2cccn2C)c(=O)n(-c2ccccc2)n1C was read as HCMV antiviral -4.3, Marburg entry inh inconclusive, HCV inhibitor 0.9% and LASV entry inh inconclusive.
O=C(c1cn(Cc2ccccc2)nc1-c1cccnc1)N1CCc2ccccc2C1 was read as HCMV antiviral 16.7, Pf growth 96h 13.1µM*, Pf growth 48h inconclusive and HCV inhibitor -5.8%.
c1ccc(-c2nc(NCCCn3ccnc3)c3ccccc3n2)cc1 was read as HCMV antiviral -2.2, Marburg entry inh inconclusive, Pf growth 96h 8.28µM*, Pf growth 48h 3.7µM*, HCV inhibitor inconclusive and LASV entry inh inconclusive.
For Cc1cccc(S(=O)(=O)c2c(N)n(-c3ccccc3)c3nc4ccccc4nc23)c1 the results were HCMV antiviral -3.5, Marburg entry inh -23.9%, Pf growth 96h 9.28µM*, Pf growth 48h inconclusive, HCV inhibitor inconclusive and LASV entry inh 3.6%.
N#CCC(=O)N/N=C/c1c(-c2ccccc2)n(-c2ccccc2)c2ccccc12 was read as HCMV antiviral 5.0, Marburg entry inh inconclusive, Pf growth 96h inconclusive, Pf growth 48h 9.28µM*, HCV inhibitor 14.1µM* and LASV entry inh inconclusive.
For O=C(/C=C\Nc1ccccn1)c1ccccc1 the results were HCMV antiviral 45.6, Marburg entry inh inconclusive, Pf growth 96h inactive, Pf growth 48h -52.7%, HCV inhibitor 7.7% and LASV entry inh 2.51µM*.
CC(C)Oc1ccc(C(=O)OCC(=O)NC2CCCCCC2)cc1 was read as HCMV antiviral 0.0, Pf growth 96h -21.7%, Pf growth 48h inconclusive and HCV inhibitor 11.2µM*.
For Cc1ccc2oc(-c3cccc(NC(=O)c4ccc(N5CCC(C)CC5)c([N+](=O)[O-])c4)c3)nc2c1 the results were HCMV antiviral 6.1, Marburg entry inh -6.1%[46.1 µM] and LASV entry inh -5.8%[46.1 µM].
For CCN1C(=O)C(CC(=O)Nc2ccc(OC)cc2)N(CCc2ccc(OC)cc2)C1=S (stereo not drawn) the results were HCMV antiviral -13.7, Marburg entry inh -38.8%[46.1 µM], Pf growth 96h -43.6%, Pf growth 48h inconclusive, HCV inhibitor inconclusive and LASV entry inh inconclusive.
For COc1ccc(OCCN2CCN(C(=O)c3ccc(OC(F)F)c(OC)c3)CC2)cc1 the results were HCMV antiviral -62.8*, Marburg entry inh inconclusive, Pf growth 96h -18.9%, Pf growth 48h -20.1%, HCV inhibitor inconclusive and LASV entry inh -26.2%[46.1 µM].
COc1ccc(-c2csc(N(CCc3ccc(OC)c(OC)c3)C(=O)COc3ccccc3)n2)cc1 was read as HCMV antiviral -25.7, Marburg entry inh inconclusive, Pf growth 96h 10.5%, Pf growth 48h 10.4µM*, HCV inhibitor 4.4% and LASV entry inh -7.7%.
COc1ccc(Nc2nccc3c2cc(-c2ccccc2OC)n3C)cc1 was read as HCMV antiviral -67.2*.
Screening Cc1noc(/C=C/c2ccccc2F)c1S(=O)(=O)N1CCC(C(=O)N2CCOc3ccccc32)CC1 returned HCMV antiviral -3.3 and LASV entry inh 22.7%[46.1 µM].
For COCCc1nn2c(=O)cc(COC(=O)COc3ccccc3C)nc2s1 the results were HCMV antiviral 16.0 and LASV entry inh 1.1%[46.1 µM].
COC(=O)C1CCN(c2cnccn2)CC1 was read as HCMV antiviral -6.0, Marburg entry inh -3.6%[46.1 µM], Pf growth 96h inconclusive, Pf growth 48h 57.9%, HCV inhibitor 12.8% and LASV entry inh -15.9%[46.1 µM].
For CCOC(=O)c1c(-c2ccccc2)csc1NC(=O)CSc1nncs1 the results were HCMV antiviral 0.3, Marburg entry inh inconclusive, Pf growth 96h inconclusive, Pf growth 48h 9.28µM*, HCV inhibitor inconclusive and LASV entry inh inconclusive.
`Clc1ccc(CCC(Cn2ccnc2)Sc2c(Cl)cccc2Cl)cc1` (stereo not drawn) gave HCMV antiviral 29.5, Pf growth 96h 0.928µM*, Pf growth 48h 1.47µM* and HCV inhibitor inconclusive.
`O=C(Cn1nc(-c2ccccc2)ccc1=O)NCc1ccc2c(c1)OCO2` gave HCMV antiviral 3.5, Marburg entry inh 6.2%, Pf growth 96h 1.31µM*, Pf growth 48h 5.2%, HCV inhibitor -9.6% and LASV entry inh inconclusive.
For Cc1ccccc1NCC(=O)N=Nc1c(O)[nH]c2ccc([N+](=O)[O-])cc12 the results were HCMV antiviral -83.1*, Pf growth 96h inconclusive, Pf growth 48h inconclusive and HCV inhibitor -22.2%.
Screening Cc1ccc(-n2c(C)cc(C(=O)NS(=O)(=O)c3ccc(C)cc3)c2C)cc1 returned HCMV antiviral -18.9, Marburg entry inh -4.8%[46.1 µM], Pf growth 96h 29.5%, Pf growth 48h 4.2%, HCV inhibitor 5.3% and LASV entry inh 4.0%[46.1 µM].
Cc1cc(C)c2nc(-c3ccccn3)cc(C(=O)NCc3ccc(S(N)(=O)=O)cc3)c2c1 was read as HCMV antiviral -18.4, Marburg entry inh 11.2µM*, Pf growth 96h 29.2%, Pf growth 48h 23.2%, HCV inhibitor inconclusive and LASV entry inh inconclusive.
`COc1ccc(C2CC(O)(c3ccccc3)Oc3c(C)ccc(C)c32)cc1` (stereo not drawn) gave HCMV antiviral -33.2, Pf growth 96h inconclusive, Pf growth 48h 9.28µM* and HCV inhibitor inconclusive.
O=[N+]([O-])c1ccc2nc(-c3ccccc3[N+](=O)[O-])[nH]c2c1 was read as HCMV antiviral 73.4, Marburg entry inh -19.8%[46.1 µM], Pf growth 96h inconclusive, Pf growth 48h 53.5%, HCV inhibitor -17.2% and LASV entry inh -22.9%.
Screening COc1cc2c(cc1OC)C1=NC(=O)CN1C(SCc1ccc(C)cc1)=N2 returned HCMV antiviral 47.4, Marburg entry inh inconclusive, Pf growth 96h 0.0%, Pf growth 48h inconclusive, HCV inhibitor inconclusive and LASV entry inh -27.7%.
Screening Oc1cc2cc(CCN3CCN(c4nsc5ccccc45)CC3)c(Cl)cc2[nH]1 returned Pf growth 96h 10.7µM* and Pf growth 48h 13.5µM*.
`COc1cccc(S(=O)(=O)NCc2ccc(C(=O)N3CCN(c4ccccc4)CC3)cc2)c1` gave HCMV antiviral -32.0, Pf growth 96h inconclusive, Pf growth 48h 4.7% and HCV inhibitor inconclusive.
For C=CCn1c(=NC(=O)c2ccco2)sc2cc(C(=O)OCC)ccc21 the results were HCMV antiviral 6.7, Marburg entry inh inconclusive, Pf growth 96h 6.57µM*, Pf growth 48h 15.3%, HCV inhibitor -5.1% and LASV entry inh 10.5%.
